# Compounds with a hit are over-represented: about 1.3% of the library has one in this group of screens.
# AGP1-GFP MLPCN: modulators of AGP1-GFP expression in yeast TOR pathway, primary screen, cell-based, multiplex flow cytometry, S. cerevisiae, MLPCN library; 320,000 tested, 0.02% active; GFP response vs DMSO, % at 10 µM; 3 h; GFP as percent of DMSO wells;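 active = GFP response relative to DMSO above a set limit, near screen average plus 3 SD, cut at about 150% in these data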;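 also: median GFP channel fluorescence of the gated AGP1 strain per well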
# Efflux pump mplx: inhibitors of Candida efflux pumps in yeast, primary screen, S. cerevisiae, Nile Red, multiplex; S. cerevisiae Candida pump triplex; inhibition, % at 10 µM; 330,000 tested, 0.44% active;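 active = plate passing quality check with inhibition over a set limit, or well fluorescence over plate mean plus 4 SD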;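 also: Nile Red retained in pooled yeast measured as flow cytometry median fluorescence; 0% = buffer negative control and 100% = Enniatin B positive control; higher means more Nile Red kept so more efflux inhibition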
# RPL19A-GFP yeast: RPL19A-GFP expression modulators in yeast, primary screen, cell-based, S. cerevisiae, multiplex flow cytometry, MLPCN. S. cerevisiae RPL19A-GFP strain, 3 h; stronger effect = lower value. percent response vs DMSO, % at 10 µM. 330,000 tested, 0.3% active. AID 2025, 2009;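 active = percent response vs DMSO below 50%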;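 also: median channel GFP fluorescence of the barcoded RPL19A-GFP strain; ratio of sample median GFP to plate DMSO average so 100% = DMSO; lower means less RPL19A-GFP as with rapamycin TOR inhibition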
# CIT2-GFP yeast: modulators of CIT2-GFP expression in yeast, primary screen, S. cerevisiae, GFP fusion, multiplex flow cytometry, MLPCN library; S. cerevisiae CIT2-GFP strain, 3 h; 100 means same as DMSO wells; GFP response vs DMSO, % at 10 µM; 320,000 tested, 0.065% active;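 active = GFP response relative to DMSO above a set limit, near the screen mean plus 3 SD, cut at about 150% in these data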;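 also: ratio of well median GFP fluorescence to mean of DMSO wells on the plate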
# MEP2-GFP yeast: modulators of MEP2-GFP levels in yeast, primary screen, S. cerevisiae, multiplex flow cytometry, MLPCN library; S. cerevisiae MEP2-GFP strain, 3 h; 100% = DMSO control level; GFP response vs DMSO, % at 10 µM; 330,000 tested, 0.51% active; AID 2016, 2009;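 active = GFP response versus DMSO above a set limit, roughly screen mean plus 3 SD, cut at about 180% in these data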;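 also: median GFP fluorescence of the barcode-gated MEP2-GFP cells per well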
# LAP4-GFP MLPCN: modulators of LAP4-GFP expression in yeast, primary screen, S. cerevisiae, multiplex flow cytometry, MLPCN library; GFP response vs DMSO, % at 10 µM; 320,000 tested, 0.34% active; 3 h; median GFP as percent of DMSO wells;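 active = GFP response vs DMSO above a set limit, about the screen mean plus 3 SD, cut at about 150% in these data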
# LAP4-GFP pick2: LAP4-GFP expression modulators in yeast, confirmation, cell-based, second cherry pick, flow cytometry; shares compounds with LAP4-GFP MLPCN; S. cerevisiae LAP4-GFP strain, 3 h; GFP response vs DMSO, % at 10 µM; 590 tested, 20% active; AID 2621, 2010;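 active = GFP signal as percent of the solvent control above about 150%, meaning raised reporter expression, limit read from the data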;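 also: ratio of well median GFP fluorescence to plate DMSO mean so 100% = DMSO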
# MEP2 cherry2: modulators of MEP2-GFP levels in yeast, confirmation, S. cerevisiae, flow cytometry GFP, second cherry picks; shares compounds with LAP4-GFP MLPCN; 590 tested, 10% active; S. cerevisiae MEP2-GFP strain, 3 h; GFP response vs DMSO, % at 10 µM;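 active = GFP signal above 150% of the solvent control wells, that is a rise of more than half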;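 also: median channel GFP fluorescence of all gated yeast cells per well; ratio of median GFP to plate DMSO average so 100% = DMSO level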
# RPL19A-GFP pick2: RPL19A-GFP modulators in TOR pathway yeast, confirmation, cell-based, S. cerevisiae, flow cytometry, second cherry pick | 590 tested, 3% active | S. cerevisiae RPL19A-GFP strain, 3 h; stronger effect = lower value; 100% means same as DMSO wells | AID 2623, 2010 | shares compounds with LAP4-GFP MLPCN | GFP response vs DMSO, % at 10 µM;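 active = under 65% GFP response relative to DMSO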;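 also: median GFP channel fluorescence per well over the all cells gate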
# CIT2-GFP pick2: modulators of CIT2-GFP expression in yeast, confirmation, flow cytometry, second cherry pick, single plex | GFP response vs DMSO, % at 10 µM | 590 tested, 8% active | shares compounds with LAP4-GFP MLPCN | S. cerevisiae CIT2-GFP strain, 3 h; DMSO control wells read 100%;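 active = GFP response vs DMSO above about 150%, limit read from the data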;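 also: median green fluorescence per well over all gated yeast cells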
# AGP1 GFP CP2: AGP1-GFP expression modulators, hit retest, confirmation, cell-based, flow cytometry, S. cerevisiae, cherry pick set 2; shares compounds with LAP4-GFP MLPCN; S. cerevisiae AGP1-GFP strain, 3 h; percent response vs DMSO, % at 10 µM; 590 tested, under 10 active; AID 2643, 2010;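 active = over 150 percent of DMSO response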;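 also: median GFP channel fluorescence over all cells without mother daughter split; sample median GFP divided by mean DMSO control so 100% equals DMSO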
# s288c autofluor: compound autofluorescence in yeast s288c, dose response, artefact control for yeast TOR pathway GFP screen, s288c strain. AID 2757, 2010. 610 tested, under 10 active. fluorescence change (kMESF span) at 33 µM. S. cerevisiae s288c, 520 nm autofluorescence, flow cytometry, 3 h; stronger effect = higher value; zero means same as solvent-only cells. shares compounds with LAP4-GFP MLPCN;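 active = fluorescence span over the dose series, or activity score, above about 33, limit read from the data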
# Active calls of the source: *; ? = inconclusive; / = no result given; [ ] = another dose, or the depositor's remark.
SMILES,AGP1-GFP MLPCN,Efflux pump mplx,RPL19A-GFP yeast,CIT2-GFP yeast,MEP2-GFP yeast,LAP4-GFP MLPCN,LAP4-GFP pick2,MEP2 cherry2,RPL19A-GFP pick2,CIT2-GFP pick2,AGP1 GFP CP2,s288c autofluor
CC(C)c1cc(-c2cc(C(=O)NCc3ccccc3)on2)nc(NC2CCCC2)n1,79.9,0.2,94.0,77.5,91.7,155.7*,125.2,118.8,98.5,109.9,100.5,/
C#CCOc1c(Br)cc(/C=C2/C(=O)ON=C2C)cc1OC,89.0,0.2,91.0,94.9,98.4,197.5*,187.4*,136.2,92.7,122.4,101.4,0.51
COc1ccc(N2C(=O)CC(Sc3ncn[nH]3)C2=O)c(OC)c1 (stereo not given),96.9,-0.1,96.3,103.3,88.3,124.4,/,/,/,/,/,0.61
O=C(Nc1nnc(-c2ccc3c(c2)CCCC3)o1)c1ccc(Cl)cc1Cl,34.7,0.1,55.7,52.7,109.0,83.5,153.3*,211.3*,104.9,161.3*,93.7,0.41
CCOC(=O)CSc1nc(N2CCOCC2)c2c(c1C#N)CC(C)(C)N(C)C2,102.1,0.0,97.8,104.9,94.0,94.0,/,/,/,/,/,/
COC(=O)c1ccc(CSc2nc3scc(-c4cccs4)c3c(=O)[nH]2)o1,?,0.3,38.9*[may fluoresce violet],?,178.4*[may fluoresce violet],104.3,/,/,/,/,/,/
Cc1c(C)c2ccc(Oc3ccc([N+](=O)[O-])cc3C(F)(F)F)c(C)c2oc1=O,102.3,0.0,101.0,92.1,106.3,101.0,101.0,104.8,102.5,102.9,100.5,0.1
O=C(COc1ccccc1)N1CCN(c2ncnc3c2cnn3-c2ccccc2)CC1,103.2,0.1,94.5,84.9,189.9*,95.3,/,/,/,/,/,0
O=c1[nH]c(-c2ccc(Cl)cc2)cs1,80.7,-0.1,63.0,84.5,93.6,119.7,104.2,111.8,98.9,101.5,105.5,0.1
CCOC(=O)c1ccccc1NC(=O)c1cn(-c2ccc(C)c(C)c2)c(=O)c2ccccc12,96.4,-0.1,100.8,101.5,100.5,94.3,/,/,/,/,/,/
CC(=O)N1CCc2cc(S(=O)(=O)NCc3ccc(C)cc3)ccc21,92.1,-0.1,90.8,98.2,89.1,81.2,/,/,/,/,/,/
COc1cc(OC)cc(C(=O)NC(=S)Nc2ccc3[nH]c(=O)[nH]c3c2)c1,102.7,0.0,109.8,96.5,104.2,92.4,/,/,/,/,/,/
C/C(=N\NC(=O)c1nonc1N)c1cccs1,101.1,-0.1,101.8,98.9,233.2*,127.4,/,/,/,/,/,/
O=C(/C=C/c1cccc2ccccc12)N1CCOCC1,99.4,-0.1,95.7,89.4,99.3,109.2,/,/,/,/,/,/
